# Laboratory results published in PubChem BioAssay AID624078 (Southern Research Specialized Biocontainment Screening …, 2012).
# Entries with a potency or affinity are not part of this list. Activity calls are given as the source filed them. How the calls were made is not given here.
# Test: BHK-21 cell cytotoxicity, cytotoxicity control for flavivirus guanylyltransferase probe project, secondary screen (AID 624078)
# Details: BHK-21 cell viability cytotoxicity; series mostly up to 100 µM
smiles,measurement,value
Cn1c(=O)c2[nH]c(-c3ccccc3)c(O)c2n(C)c1=O,outcome,inactive
